Sa RN4220 lethal: S. aureus RN4220 growth inhibition | inhibition, % (test concentration not listed) | OD600, 16 h | 330,000 compounds, 0.33% hits; in the data active = inhibition above about 85%;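 note: plate controls were untreated cells for no effect and reference antibiotic for full effect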
Mtb hypoxia rep: Mtb hypoxia fluorescent reporter inhibition; 300,000 compounds, 0.1% hits; fluorescence inhibition, % (test concentration not listed); M. tuberculosis hypoxia-regulated fluorescent reporter, fluorescence; AID 1159583; in the data active = fluorescence inhibition mostly above about 23%, no sharp cut-off; inactive = mostly below about 17%
ugtP null kill: growth inhibition of S. aureus ugtP deletion strain; growth inhibition, % (test concentration not listed); S. aureus RN4220 ugtP deletion, OD600 growth, 16 h; 330,000 compounds, 0.54% hits; AID 1259309; in the data active = growth inhibition above about 68%;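 note: plate controls were untreated wells for no effect and antibiotic for full effect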
* hit, by the source's call; · = no result shown; ! = a repeat was not active. Sampled rows, rich in hits. Any-hit rate of the full collection: about 0.68%.

SMILES | Sa RN4220 lethal | Mtb hypoxia rep | ugtP null kill
c1ccc(Cn2ncc3ccccc32)cc1 | 1.9 | 10.9 | 15.2
COC(=O)[C@]1(C)NC(c2ccc(-c3ccc(Cl)c(Cl)c3)cc2)C2C(=O)N(C)C(=O)C21 (stereo not given in full) | -6.4 | 24.4 | 3.6
CN(CC(=O)Nc1ccc(Cl)cc1)C(=O)c1ccc(N2CCCC2=O)cc1 | 1.3 | 3.8 | 9.5
CCN1C(=Cc2ccc3ccccc3[n+]2CC)Sc2cc(C)ccc21 | 100.8* | · | 100.2*
CN1CC2C(c3ccc(C(F)(F)F)cc3)C3(c4ccc(C#N)cc4)CC2(C3)C1c1ccccc1 (stereo not given) | -2.6 | 12.1 | 12.2
COC(=O)c1ccc(-c2ccco2)n1Cc1ccccc1Cl | -1.4 | 13.2 | 85.3*
Cc1ccc(Cc2cnc(N3C(=N)SC(C)C3=O)s2)cc1 (stereo not given) | 58.3 | -3.5 | 51.0
c1ccc(N=Nc2ccc3cccccc2-3)cc1 | 15.2 | 4.4 | 94.5*
N#CC(c1ccc(Cl)cc1)c1ccc2c(C(F)(F)F)cc(C(F)(F)F)nc2n1 (stereo not given) | 100.5* | · | 100.9*
CC(=O)Nc1ccc(NC(=O)c2cc([N+](=O)[O-])cc([N+](=O)[O-])c2)cc1 | -2.8 | 5.6 | 11.1
O=C(C1=CC(c2coc3ccccc3c2=O)CC(OCCCCO)O1)N1CCN(Cc2ccc3c(c2)OCO3)CC1 (stereo not given) | 4.3 | -0.5 | 9.1
CCOC(=O)C1C2COc3ccc(C)cc3C2N2C(=O)C(C)NC(=O)[C@@]12C (stereo not given in full) | 5.6 | 4.9 | 0.0
CCN1/C(=C\C(C)=O)Sc2ccc(OC)cc21 | 2.8 | 12.4 | -4.1
Cc1ccc(NCC(=O)N2CCN(S(=O)(=O)c3ccccc3)CC2)cc1F | 3.1 | -7.9 | 7.7
C=C1c2cccc(O)c2C(O)=C2C(=O)[C@]3(O)C(O)=C(C(N)=O)C(=O)[C@@H](N(C)C)[C@@H]3[C@@H](O)[C@H]12 | 99.5* | · | 99.3*
CC(=O)OCC1=C(C(=O)O)N2C(=O)C(NC(=O)c3ccc(COc4ccc(Cl)cc4)o3)C2SC1 (stereo not given) | 99.4* | 10.8 | 100.2*
CCOc1ccc(NS(=O)(=O)c2ccc(NC(=S)NC(=O)CC(C)C)cc2)cc1 | -0.4 | · | 87.0*
Cc1cccc(Oc2cc([N+](=O)[O-])cc3c2C(=O)Nc2ccccc2O3)c1 | 98.2* | 0.7 | 97.3*
CCCCCCCn1c2c(c(=N)c3c1CCC3)CCCC2 | 10.5 | · | 98.8*
CC(CC(=O)Nc1cc(C)cc(C)c1)=NNC(=O)c1ccccn1 | -1.4 | 4.1 | 8.5
C#CCOCCOCCOCCNc1nc(N2CCN(C(=O)C(C(C)C)n3cc(CCO)nn3)CC2)nc(N2CCN(C(=O)C(C(C)CC)n3cc(CCCN=C(N)N)nn3)CC2)n1 (stereo not given) | 0.6 | -2.3 | -12.0
CCCc1cc(=O)n2[nH]cc(-c3ccc(Cl)cc3)c2n1 | 99.2* | -1.0 | 98.6*
CCOC(=O)C1C2COc3ccc(C)cc3C2N2C(=O)c3ccc(F)cc3NC(=O)[C@@]12C (stereo not given in full) | 8.1 | 17.3 | 8.2
O=C(OCC#CCSc1nnc(-c2ccc(Br)cc2)o1)c1cccs1 | 9.4 | 40.6* | -0.7
CCn1cc(C(=O)O)c(=O)c2cc(F)c(N3CCN(C(=S)NC(=O)c4cc(OC)cc(OC)c4)CC3)cc21 | 99.7* | 4.7 | 99.0*
SMILES | Sa RN4220 lethal | Mtb hypoxia rep | ugtP null kill
Cc1nn(C)cc1C=NO | 1.1 | 4.8 | 2.6
COc1cccc(C=NNC(=O)CCCC(=O)Nc2ccc(Br)cc2)c1 | 6.2 | 7.7 | -15.4
Cc1ccc2c(c1)n([O-])c1c([n+]2=O)CCCC1 | -0.8 | · | 10.7
CCC(C)C(=O)Nc1ccc(S(=O)(=O)Nc2nccs2)cc1 (stereo not given) | 5.8 | 22.5 | 16.2
Cc1cc2n(n1)C(c1c[nH]c3ccccc13)Nc1ccccc1-2 (stereo not given) | 99.2* | -2.4 | 99.3*
NC(=O)C1CC2(CC(c3cccc(NC(=O)COc4ccc(Cl)cc4)c3)=NO2)CN1C(=O)C1CCC(=O)N1 (stereo not given) | -0.1 | 0.7 | -2.7
CCCN1C(=O)SC(=Cc2ccc(N3CCOCC3)o2)C1=O | 2.4 | 13.7 | -2.7
C=C1CC(OC2OC(CO)C(O)C(O)C2O)C2C(C)C(=O)OC2C2C1CC(O)C2C (stereo not given) | -1.0 | 0.5 | -0.8
O=C1CN(C(=O)COC(=O)c2ccc(Cl)cc2)c2ccccc2N1 | 2.1 | -4.3 | 7.3
CC(C)CC(NC(=O)c1nc[nH]c1C(=O)NC(CCCCNC(=O)OC(C)(C)C)C(=O)OC(C)(C)C)C(=O)OC(C)(C)C (stereo not given) | -7.3 | -11.7 | -2.6
CCOC(=O)COc1ccccc1C=C1NC(=O)NC1=O | 4.6 | 7.6 | -5.2
COc1ccc(C=NNC(=O)CSCC(=O)Nc2ccccc2)cc1OC | 3.8 | 9.7 | 9.8
CCC(C)CCN1C(Nc2ccccc2)=NCC1Cc1ccccc1 (stereo not given) | 1.0 | 2.9 | 2.5
CCc1ccccc1NCC(=O)Nc1ccc(Cl)c(C(F)(F)F)c1 | 83.5 | 3.0 | 89.5*
Cc1cc2oc(=O)cc(-c3ccccc3)c2c(C)c1-c1ccc(O)cc1 | 10.2 | 22.0 | 4.3
CCn1c2c(c(=N)c3c1CCC3)CCC2 | 0.9 | 14.0 | 7.3
Cc1ccc(S(=O)(=O)N2CCOCC2)cc1C(=O)OCC(=O)NCc1ccccc1 | 1.5 | -0.6 | 9.6
COc1ccc2oc(C(=O)OCC(=O)NC3CCCC3)c(C)c2c1 | 4.2 | 2.7 | 9.6
Cc1nc(NC(=O)CSc2nnc(-c3ccc4c(c3)OCO4)o2)c(Cl)cc1Cl | 4.2 | 11.0 | 1.0
Cc1cc(C(=O)O)ccc1NC=C1CCCC(C)C1=O (stereo not given) | 2.2 | -1.9 | 0.9
CCCCCCCCCCOC(=O)C[N+](C)(C)C/C=C(/C)Cl | 16.1 | 1.4 | 100.3*
Cc1nc2ccccc2c(=O)n1NC(=O)COc1ccccc1 | 2.5 | 8.8 | -0.3
CC(O)C(C(=O)N1CCNCC1)n1cc(C(N)CCCCN)nn1 (stereo not given) | 1.4 | -5.4 | -1.8
Cc1ccc(C=NN2CCN(Cc3cccc4ccccc34)CC2)o1 | -1.6 | 0.2 | 4.2
C#CC[N+](C)(C)CCCCCCCCCC | 1.4 | 2.4 | 92.7*
SMILES | Sa RN4220 lethal | Mtb hypoxia rep | ugtP null kill
COc1ccc(Cl)cc1NC(=O)C(C)OC(=O)Cn1cc(C(F)(F)F)ccc1=O (stereo not given) | 1.5 | 26.5* | -1.6
CCOC(=O)C1C2COc3ccccc3C2N2C(=O)N(c3ccc(C(F)(F)F)cc3)C(=O)[C@]12C (stereo not given in full) | 100.7*! | -0.9 | 100.4*!
CCCCCCN(C(=O)CCl)c1ccccc1 | 12.0 | 22.7 | 18.5
Cn1c(CC(=O)Nc2ccc(Cl)c(Cl)c2)n[nH]c1=S | 3.6 | 3.6 | 2.4
CC(C)C(=O)NC(=S)Nc1ccc(S(=O)(=O)N2CCN(C)CC2)cc1 | 1.3 | 2.5 | 16.7
CC1CCCCC1=NNS(=O)(=O)c1ccc(Br)cc1 (stereo not given) | 5.7 | 13.1 | 0.4
CCCCCCCCOC(=O)C[N+](C)(C)C/C=C(/C)Cl | 1.8 | 3.2 | 5.7
COc1ccccc1C=NNC(=O)NN=Cc1ccccc1OC | 5.6 | -1.6 | 0.0
C=CCc1cccc(C=NNC(=O)C(C)Nc2cccc(C)c2)c1O (stereo not given) | -1.4 | 8.9 | -0.3
O=c1c2nncn2c2cc(C(F)(F)F)ccc2n1CCNc1ncc(C(F)(F)F)cc1Cl | -0.9 | 12.2 | 4.4

Bioassay records: PubChem, ICCB-Longwood Screening Facility, Harvard Medical School
